# Measurements as given in PubChem BioAssay AID2315 (National Center for Advancing Translational Sciences (NCATS), 2010).
# Out of some 290,000 compounds screened, about 27,000 (9.3%) were called active. This excerpt belongs to a sample that is enriched for actives. A number with no mark means an inactive call. Rule as the data show it: active = inhibition mostly above about 28% (no sharp cut-off); inactive = mostly below about 43%.
# Experiment: A qHTS for Small Molecule Inhibitors of Shiga Toxin; also: 0% is about no effect
# Details: Vero cells, Shiga toxin protein synthesis inhibition reporter; at 38.7 µM, stronger effect = higher value
row,Compound,inhibition
1,Cc1ccccc1OCC(=O)N(Cc1cccc(F)c1)C1CCS(=O)(=O)C1 (stereo unspecified),10.7%
2,CCc1cccc(NC(=O)CCNS(=O)(=O)c2cccc3nonc23)c1,-3.23%
3,CC(C)CNC(=S)NC(=O)c1ccc(Cl)cc1,90.8% (active)
4,O=c1c(Cl)c(NC2CC2)cnn1-c1ccccc1,107%
5,COc1ccc(Cl)cc1C(=O)Nc1ccc(N(C)C(C)=O)cc1,22.6%
6,COc1cccc(C(=O)NNC(=O)c2ccccc2Br)c1,-5.95%
7,O=S(=O)(Cc1nnnn1-c1ccc(Br)cc1)c1ccc(F)cc1,-1.52%
8,Cc1ccc(O)c(/C=N/NC(=O)COc2ccc3c(C)cc(=O)oc3c2)c1,4.79%
9,CCCc1cc(C(=O)N2CCCC(CO)(CCCc3ccccc3)C2)n(C)n1 (stereo unspecified),-8.83%
10,Cn1nccc1C(=O)NC1CCCc2c1cnn2-c1ccc(F)cc1F (stereo unspecified),10.4%
11,CN(C)S(=O)(=O)c1cccc(NC(=O)Cc2ccsc2)c1,-2.02%
12,COc1ccc(N2CCN(C(=S)Nc3ccc(S(N)(=O)=O)cc3)CC2)cc1,-17.7%
13,Cc1ccc(Cn2nnc3c(=O)[nH]c(C4CCN(S(=O)(=O)/C=C/c5ccccc5)CC4)nc32)cc1,-13.7%
14,Cc1ccccc1NC(=O)C1CCN(C(=O)NC2CCCCC2)CC1,-5.42%
15,Cc1nn(-c2ccccc2)c(Cl)c1/C=C/C(=O)c1ccc(O)cc1,37.6%
16,Cc1nn(C(=O)c2ccoc2C)c(N)c1-c1ccccc1,131% (active)
17,CCOc1c2ccc(C(=O)NCc3ccc(OC(F)(F)F)cc3)cc2nn1C,29%
18,CSc1ccc(NC(=O)/C=C/C(=O)O)cc1,18.3%
19,CCc1ccc(-c2cc3c(=O)n(CC(=O)NCCCN4CCN(Cc5ccccc5)CC4)nc(C)n3n2)cc1,-5.95%
20,O=[N+]([O-])c1ccc(NC(=S)N2CCN(c3ccccn3)CC2)cc1,-11.7%
21,CC(C)(C)C(=O)c1cnc(Nc2ccccc2)s1,87% (active)
22,Cc1ccccc1CCNC(=O)C1CCC(=O)N(Cc2ccc(Cl)cc2)C1 (stereo unspecified),13.3%
23,COc1ccc2oc(-c3cccc(NC(=O)CSc4ccc(Cl)cc4)c3)nc2c1,13.6%
24,Fc1ccc(/C=N/n2c(COc3ccccc3)n[nH]c2=S)cc1,-5.88%

row,Compound,inhibition
1,Cc1cc(SCc2c(F)cccc2Cl)nc(=O)[nH]1,5.47%
2,O=c1c2c(nc3cc(-c4cccc(Cl)c4)[nH]n13)CCCC2,59.1% (active)
3,O=C(CCC1CCN(C(=O)c2cccc(Cl)c2F)CC1)Nc1ccccc1,-32%
4,O=C(CC1N=C2c3ccccc3N=C(SCc3ccccc3Cl)N2C1=O)NCc1ccco1 (stereo unspecified),38.1% (active)
5,N=c1oc2ccccc2cc1C(=O)NCc1ccccc1,52.2% (active)
6,O=C(CN1CCN(c2ccccn2)CC1)NC1CCCCC1,-9.42%
7,CC1CCN(c2ccc(C(=O)Nc3nnc(C4CC4)s3)cc2[N+](=O)[O-])CC1,1.09%
8,CC(=O)N(C)c1ccc(NC(=O)Nc2cccc3ccccc23)cc1,77.5% (active)
9,CCC1(CC)NC(=O)N(CC(=O)OCC(=O)NC(=O)c2ccccc2)C1=O,19.1%
10,Cc1occc1C(=O)NC1CCCN(Cc2ccc(CC(C)C)cc2)C1 (stereo unspecified),-8.21%
11,CC(=O)Nc1ccc(S(=O)(=O)NNC(=O)CCc2ccccc2)cc1,-3.14%
12,CCCCN(CCCC)CCCNC(=O)CN1C(=O)COc2ccc(S(=O)(=O)N3CCC(C)CC3)cc21,-6.42%
13,CC(C)C(=O)NCC(c1cccs1)S(=O)(=O)c1ccc(F)cc1 (stereo unspecified),2.44%
14,CNC(=O)c1cc2c(ccc3ccccc32)oc1=N,30.1%
15,COc1ccc(CN2CCNC(=O)C2CC(=O)NCc2cn[nH]c2-c2ccccc2)c(F)c1 (stereo unspecified),-2.54%
16,O=C(CSc1ccccc1)Nc1nnc(/C=C/c2ccccc2)s1,-38.9%
17,CC(NC(=O)c1ccccc1C(=O)O)c1ccc(-n2ccnc2)cc1 (stereo unspecified),14.3%
18,O=C(NC1CCCCCCC1)c1cccs1,88.4% (active)
19,COc1ccc(OC)c(Nc2nc(-c3ccc(O)c(O)c3)cs2)c1,7.27%
20,CC(=O)Nc1cccc(-c2nc3ccccc3s2)c1C,60.4% (active)
21,Cn1c(CNc2nc(-c3ccccc3)cs2)nnc1SCC(=O)c1ccccc1,-0.789%
22,O=C(CSc1nnc2n1CCCN2)c1ccccc1,53.5% (active)
23,CC(=O)c1ccc(N2CCN(C(=O)C3CCN(S(=O)(=O)c4ccc5c(c4)CC(C)N5C(=O)C4CC4)CC3)CC2)cc1 (stereo unspecified),22.9%
24,COc1cccc(NC(=O)CCNS(=O)(=O)c2ccc3c(c2)oc(=O)n3C)c1,14.5%

row,Compound,inhibition
1,FC(F)(F)Oc1ccc(-c2cn3cccnc3n2)cc1,54.1% (active)
2,O=C1Nc2cc(C(=O)N3CCN(c4ccc(F)cc4)CC3)ccc2NC1CSCc1cccc(F)c1 (stereo unspecified),-13.8%
3,CCOc1ccc(NC(=O)C(C)N2C(=O)c3ccccc3C2=O)cc1 (stereo unspecified),-15.9%
4,O=C(Nc1ccc(F)cc1)c1cccnc1N1CCOCC1,28.6%
5,CS(=O)(=O)N1CCCC(C(=O)Nc2ccccc2C(F)(F)F)C1 (stereo unspecified),-10%
6,Cc1cc(C)c2nc(N(CCN(C)C)C(=O)/C=C/c3cccs3)sc2c1,2.24%
7,CCOC(=O)c1c(NC(=O)c2ccc(S(=O)(=O)N(C)CC3CCCO3)cc2)sc2c1CC(C)(C)NC2(C)C (stereo unspecified),-9.62%
8,Cc1ccnc(N2C(=O)c3ccc([N+](=O)[O-])cc3C2=O)c1,2.61%
9,Cc1ccc(C(=O)/C=C/c2c(C)nn(-c3ccccc3)c2Cl)cc1,45.2% (active)
10,CC(C)(C)C(=O)CSc1nc2ccccc2o1,113% (active)
11,Cc1ccc(N=C2NC(=O)c3cccc([N+](=O)[O-])c32)cc1,98.8% (active)
12,COC(=O)c1cc(OCC(=O)NC2CCCc3ccccc32)cc(C(=O)OC)c1 (stereo unspecified),-5.73%
13,Brc1c(CSc2nncc3ccccc23)nc2ccccn12,44.5% (active)
14,O=S(=O)(c1cccc(-c2cn3ccccc3n2)c1)N1CCCC1,16.7%
15,COc1ccccc1Nc1nc(N)nc(CSC(=S)N2CCOCC2)n1,68.3%
16,CC(C)(C)C(=O)Nc1ccc(-c2cn3cccnc3n2)cc1,32.2%
17,COC(=O)c1ccc(NC(=O)c2ccccc2NS(=O)(=O)c2ccccc2)cc1,5.81%
18,CCOc1ccc(C(=O)COC(=O)c2ccc(-n3cnnn3)cc2)cc1,-9.12%
19,CCCc1nnc(NC(=O)CCC(=O)N2CCN(S(=O)(=O)c3ccc(OC)cc3)CC2)s1,4.3%
20,CCCOc1cccc(C(=O)NCCCNC(=O)c2cccnc2)c1,-9.24%
21,CCNS(=O)(=O)c1ccc(CCC(=O)N2CCN(c3cc(Cl)ccc3C)CC2)cc1,-3.72%
22,CC(C)c1ccc(S(=O)(=O)N2CCN(C(=O)c3ccc(N4CCCC4)c([N+](=O)[O-])c3)CC2)cc1,25.8%
23,Cc1ccc(NC(=O)Nc2cccc(C(F)(F)F)c2)nc1,52.4%
24,COc1ccc(CCN2CC(C(=O)NCCN3CCNC3=O)CCC2=O)cc1 (stereo unspecified),1.29%

row,Compound,inhibition
1,O=C(Nc1nnc(-c2ccccc2F)s1)c1ccccc1F,58% (active)
2,CC(C(=O)N=Nc1c(O)n(C)c2ccc(Br)cc12)n1cnc2ccccc2c1=O (stereo unspecified),-6.1%
3,COc1cccc(-n2c(=S)sc3c(=O)n(-c4ccccc4C)c(SCC(=O)O)nc32)c1,20.4%
4,Cc1c2cnn(CC(=O)NCCCN3CC(C)CC(C)C3)c(=O)c2c(C)n1Cc1ccc(Cl)cc1 (stereo unspecified),10.2%
5,CCOC(=O)N1CCN(Cc2nc(N)nc(Nc3ccc(C)cc3)n2)CC1,16.1%
6,Cc1[nH]c2ccccc2c1/C=N/NC(=O)CNC(=O)c1ccc2c(c1)OCO2,-14.9%
7,O=C1CCC/C(=N\NC(=O)NC2CCCCC2)C1,-0.774%
8,CCc1ccc(NC(=O)CN2C(=O)COc3ccc(S(=O)(=O)N4CCCC4)cc32)cc1,-5.17%
9,O=C(c1ccco1)N1CCN(Cc2cccc(C(F)(F)F)c2)CC1,-13.9%
10,CCOc1ccccc1CN1CCN(C2CCC2)CC1CCO (stereo unspecified),-4.75%
11,COc1ccccc1/C=N\Nc1cc(C)nc(-n2nc(C)cc2C)n1,-8.59%
12,Cc1ccc(-c2nc3ccccc3[nH]2)cc1NC(=O)c1sc2ccccc2c1Cl,-6.19%
13,Cc1ccc(-n2c(-c3ccc(Cl)cc3)n[nH]c2=S)cc1,4%
14,CCOC(=O)N1CCN(C(=O)CNC(=O)Cc2ccc(Cl)cc2)CC1,-2.93%
15,CC(=O)Nc1ccc(CC#N)cc1,-1.48%
16,CCc1ccc(C(=O)NC(=S)Nc2ccccc2N2CCOCC2)cc1,-5.58%
17,O=S1(=O)CCOC[C@H](CC2CCCCC2)N1Cc1ccc(F)cc1,19.8% (active)
18,CCOC(=O)c1csc(NC(=O)Nc2cccc(OC)c2)n1,-3.25%
19,CCCOc1ccc(/C=N/NC(=O)C2CC2)c(OCCC)c1,-6.76%
20,COc1ccc(-c2csc(NC(=O)c3ccc(N4C(=O)CCC4=O)cc3)n2)cc1OC,-16.4%
21,Oc1ccc(/C=N/NC2=NCCCCC2)c(O)c1,97.5% (active)
22,Cc1nn(-c2ccc([N+](=O)[O-])cc2)c(N)c1-c1ccccc1,86.7% (active)
23,CN(c1ccc(C(=O)NCCC2=CCCCC2)cc1)S(C)(=O)=O,89.4% (active)
24,Cc1ccccc1CSCC(=O)NC(=O)NC(C)(C)C,11%
